The values that follow come from the antibiotic and cytotoxicity screens of Wong et al. (2023).

The whole screen tested about 39,000 compounds, of which about 3,300 (8.5%) were called active. Shown is part of a subset that was picked to be rich in actives.

The experiment deals with HepG2. Nature of the experiment: cytotoxicity call (relative viability < 0.9). To be noted: 10 µM.
Take `C[C@H](CO)N1C[C@H](C)[C@@H](CN(C)Cc2ccc(Oc3ccccc3)cc2)Oc2ccc(NC(=O)CCCN(C)C)cc2CC1=O`: the cytotoxicity call was “inactive”.

With `C[C@@H]1CCCCO[C@H](CN(C)S(=O)(=O)c2cccs2)[C@H](C)CN([C@H](C)CO)C(=O)c2cc(NC(=O)Cc3ccccc3)ccc2O1`, the cytotoxicity call is “inactive”.

`CCOC(=O)N(C)C[C@H]1OCc2cn(nn2)CCCC(=O)N([C@H](C)CO)C[C@@H]1C`: the cytotoxicity call is “inactive”.

For the molecule `C[C@H](CO)N1C[C@H](C)[C@H](CN(C)Cc2ccc(F)cc2)Oc2ncc(C#Cc3cccnc3)cc2C1=O`, the cytotoxicity call was “active”.

As for `Cc1ccc(S(=O)(=O)Nc2ccc3c(c2)C(=O)N([C@@H](C)CO)C[C@H](C)[C@@H](CN(C)C(=O)C2CCCCC2)OCCCC[C@@H](C)O3)cc1`, the cytotoxicity call was “active”.

Regarding `COc1ccc(S(=O)(=O)N(C)C[C@@H]2Oc3c(NC(=O)Nc4cccc5ccccc45)cccc3C(=O)N([C@@H](C)CO)C[C@@H]2C)cc1`, the cytotoxicity call is “inactive”.

For `Cc1cc(O)c(-c2ccc([C@@H](C)CN)cc2)c2c1[nH]c(=O)c1sccc12`, the cytotoxicity call is “active”.

Consider `C[C@@H]1CN([C@H](C)CO)C(=O)Cc2cc(NC(=O)Cn3cnnn3)ccc2O[C@@H]1CN(C)Cc1ccc(C(=O)Nc2ccccc2N)cc1`, for which the cytotoxicity call is “inactive”.

As to `C[C@@H]1CN([C@@H](C)CO)C(=O)c2c(c3ccccc3n2C)-c2ccccc2CO[C@@H]1CN(C)Cc1ccccc1`, the cytotoxicity call is “inactive”.

Turning to `COc1ccc(S(=O)(=O)Nc2ccc3c(c2)C(=O)N([C@H](C)CO)C[C@@H](C)[C@@H](CN(C)Cc2ccc(C(F)(F)F)cc2)OCCCC[C@H](C)O3)cc1`, the cytotoxicity call is “inactive”.

On to `C[C@@H]1CCCCO[C@H](CN(C)C(=O)C2CCCCC2)[C@H](C)CN([C@@H](C)CO)C(=O)c2cc(NS(=O)(=O)c3ccc(Cl)cc3)ccc2O1`, for which the cytotoxicity call is “inactive”.

Consider `Cc1noc(C)c1NC(=O)N(C)C[C@H]1Oc2c(NC(=O)Nc3cccc4ccccc34)cccc2C(=O)N([C@@H](C)CO)C[C@@H]1C`, for which the cytotoxicity call is “inactive”.

In the case of `CC(C)NC(=O)N(C)C[C@H]1OCCCC[C@H](C)Oc2ccc(NC(=O)Nc3ccc(C(F)(F)F)cc3)cc2C(=O)N([C@H](C)CO)C[C@@H]1C`, the cytotoxicity call was “inactive”.

Consider `NC1(C(=O)Nc2ccc3nc(-c4ccc(F)cc4)oc3c2)CC1`, for which the cytotoxicity call is “inactive”.

As for `Cc1n[nH]c(=O)[nH]c1=O`, the cytotoxicity call was “inactive”.

On to `C[C@H](CO)N1C[C@H](C)[C@@H](CN(C)C(=O)Nc2ccc(C(F)(F)F)cc2)Oc2ccc(NC(=O)Cc3ccccc3)cc2C1=O`, for which the cytotoxicity call is “inactive”.

Regarding `COCC(=O)Nc1ccc2c(c1)C(=O)N(C)C[C@@H](OC)[C@H](C)CN(C(=O)Cc1ccccn1)[C@H](C)CO2`, the cytotoxicity call was “inactive”.

On to `COc1ccc(NC(=O)Nc2ccc3c(c2)C(=O)N([C@H](C)CO)C[C@@H](C)[C@H](CN(C)Cc2ccc(-c4ccccc4)cc2)O3)cc1`, for which the cytotoxicity call was “active”.

On to `CN(Cc1ccc(C(C)(C)C)cc1)Cc1cccc2ccccc12`, for which the cytotoxicity call is “inactive”.

On to `CCCCN(CCCC)CC[C@@H](O)c1cc2c(Cl)cc(Cl)cc2c2cc(C(F)(F)F)ccc12`, for which the cytotoxicity call is “inactive”.

Turning to `Cc1noc(C)c1S(=O)(=O)Nc1ccc2c(c1)CC(=O)N([C@H](C)CO)C[C@@H](C)[C@H](CN(C)Cc1ccc(-c3ccccc3)cc1)O2`, the cytotoxicity call is “inactive”.

Consider `COc1ccc(NC(=O)Nc2ccc3c(c2)C(=O)N([C@@H](C)CO)C[C@@H](C)[C@@H](CN(C)CC2CCCCC2)OCCCC[C@@H](C)O3)cc1`, for which the cytotoxicity call was “active”.

For the molecule `C[C@@H]1CN([C@@H](C)CO)C(=O)c2cccc(NC(=O)c3ccc(-c4nccs4)cc3)c2O[C@H]1CN(C)Cc1ccc(C(F)(F)F)cc1`, the cytotoxicity call is “inactive”.

Regarding `COc1cc2c3cc1Oc1cc(ccc1O)C[C@@H]1c4c(cc(OC)c(O)c4Oc4ccc(cc4)C[C@@H]3N(C)CC2)CC[N+]1(C)C`, the cytotoxicity call is “inactive”.

For `CS(=O)(=O)N1C[C@H]2CN(Cc3ccncc3)C(=O)[C@@H]2C1`, the cytotoxicity call was “inactive”.

As to `CO[C@@H](CN(C)C(=O)c1ccccc1F)[C@H](C)CN([C@@H](C)CO)S(=O)(=O)c1ccc(Cl)cc1`, the cytotoxicity call was “inactive”.

Consider `COc1ccc(S(=O)(=O)N(C)C[C@@H]2Oc3ccc(NS(=O)(=O)c4c(C)noc4C)cc3CC(=O)N([C@H](C)CO)C[C@@H]2C)cc1`, for which the cytotoxicity call was “inactive”.

On to `Clc1ccc(CSC(Cn2ccnc2)c2ccc(Cl)cc2Cl)cc1.O=[N+]([O-])O` (configuration not stated), for which the cytotoxicity call is “active”.

For the molecule `COc1ccc(S(=O)(=O)Nc2ccc3c(c2)CC(=O)N([C@@H](C)CO)C[C@H](C)[C@H](CN(C)S(=O)(=O)c2cccs2)O3)cc1`, the cytotoxicity call is “inactive”.

For `CC(CCC(=O)NCC(=O)O)C1CCC2C3C(O)CC4CC(O)CCC4(C)C3CC(O)C12C` (configuration not stated), the cytotoxicity call is “inactive”.

Turning to `O=C(CCCCCCC(=O)Nc1ccccc1O)N/N=C/c1cc(Br)c(O)c(Br)c1`, the cytotoxicity call was “inactive”.

As for `C[C@@H]1CCCCO[C@@H](CN(C)C(=O)c2ccncc2)[C@H](C)CN([C@@H](C)CO)C(=O)c2cc(NS(=O)(=O)c3ccc(Cl)cc3)ccc2O1`, the cytotoxicity call was “inactive”.

`COc1ccc(CN(C)C[C@H]2OCCCC[C@@H](C)Oc3ccc(NS(=O)(=O)c4ccc(C)cc4)cc3C(=O)N([C@H](C)CO)C[C@H]2C)cc1`: the cytotoxicity call is “inactive”.

Take `CCC(=O)Nc1ccc2c(c1)OC[C@@H](C)N(C(=O)CN1CCOCC1)C[C@@H](C)[C@H](OC)CN(C)C2=O`: the cytotoxicity call is “inactive”.

For the molecule `C[C@@H]1CN([C@H](C)CO)C(=O)c2cc(NC(=O)C3CCCCC3)ccc2O[C@@H](C)CCCCO[C@H]1CN(C)C(=O)Nc1ccccc1`, the cytotoxicity call is “inactive”.

On to `C[C@@H]1CCCCO[C@H](CN(C)CC2CCCCC2)[C@H](C)CN([C@H](C)CO)C(=O)c2cc(NS(=O)(=O)c3ccc(F)cc3)ccc2O1`, for which the cytotoxicity call is “inactive”.

For `C[C@H](CO)N1C[C@H](C)[C@H](CN(C)Cc2ccc(-c3ccccc3)cc2)Oc2ccc(NS(=O)(=O)c3ccccc3)cc2C1=O`, the cytotoxicity call was “inactive”.

As to `C[C@@H]1CN([C@H](C)CO)C(=O)c2cc(NC(=O)Cc3ccccc3)ccc2O[C@H]1CN(C)S(=O)(=O)c1ccccc1`, the cytotoxicity call was “inactive”.

As for `C[C@H](O)C#Cc1ccc2c(c1)O[C@H](CN(C)C(=O)Cc1ccccn1)[C@@H](C)CN([C@H](C)CO)S2(=O)=O`, the cytotoxicity call is “inactive”.

`COc1ccc(CN(C)C[C@@H]2OCCCC[C@H](C)Oc3ccc(NS(=O)(=O)c4ccc(C)cc4)cc3C(=O)N([C@H](C)CO)C[C@H]2C)cc1`: the cytotoxicity call is “inactive”.

Consider `O=C(C[C@@H]1C=C[C@H](NC(=O)CN2CCOCC2)[C@H](CO)O1)NC1CCCCC1`, for which the cytotoxicity call was “inactive”.

Consider `C=C1C[C@@]23CC[C@@H]4[C@@](C)(CCC[C@@]4(C)C(=O)OC)[C@H]2CC[C@@H]1C3`, for which the cytotoxicity call was “inactive”.
